Assay results published in PubChem BioAssay (EPA / NIEHS).
“And” between values parts separate entries of the source, which are not always exact repeats. Identical values can stand only once. Results filed as inconclusive are left out. Where a structure was tested more than once in an assay, its records may differ in their call. The source made the active and inactive calls. How the source made its calls, unless noted: active means hit-call score of the fitted dose curve at least 0.9, where 1 is the maximum; inactive means score below 0.9.

Experiments:
[1] = BSK_SAg_PBMCCytotoxicity: PBMC Cytotoxicity Assessment in the BioMAP Diversity Plus: SAg Assay (AID 2283093); settings: primary human HUVEC with PBMC;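 further: PBMC viability measured as Alamar Blue reduction fluorescence at 546/580 nm; fitted both ways against DMSO so a hit may be loss or gain of signal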;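 on AC50: PBMC superantigen activated with SEB plus TSST-1 one hour after compound addition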
How it was run: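 Human umbilical vein endothelial cells co-cultured with PBMC; PBMC (75,000/well) pre-treated with compound 1 h, then activated with SEB and TSST-1 (20 ng/mL final each) for 90 h. Alamar Blue added 6 h, fluorescence 546/580 nm; bidirectional fit versus DMSO.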

[2] = read-out: Interleukin-8 (IL8), CXCL8 (gene 3576); test: BSK_SAg_IL8: BioMAP Diversity Plus: SAg Assay for Interleukin-8 (IL8) Biomarker Activity (AID 2283094); settings: primary human HUVEC with PBMC; actives raise or lower the signal
How it was run: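 Human umbilical vein endothelial cells co-cultured with peripheral blood mononuclear cells; IL-8 measured by ELISA 24 h after chemical dosing. Bidirectional concentration-response fitting used DMSO as negative control and activity baseline.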

[3] = BSK_SAg_Proliferation: Cell Proliferation Assessment in the BioMAP Diversity Plus: SAg Assay (AID 2283095); settings: primary human HUVEC with PBMC;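 further: relative cell number as total protein by SRB absorbance in sub-confluent culture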
How it was run: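 Human umbilical vein endothelial cells co-cultured with peripheral blood mononuclear cells; total protein measured by sulforhodamine B staining (0.1% SRB after 10% TCA fixation), absorbance at 560 nm, at 96 h. Bidirectional fit against DMSO baseline.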

[4] = BSK_SAg_SRB: Viability Assessment in the BioMAP Diversity Plus: SAg Assay (AID 2283096); settings: primary human HUVEC with PBMC;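 further: cells read one day after compound addition; hits may be either gain or loss of signal compared with DMSO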
How it was run: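 Endothelial/PBMC primary human co-culture; compound 24 h; fix 10% TCA, stain 0.1% SRB, A560; protein content as cytotoxicity proxy; bidirectional curve fit, DMSO = baseline.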

[5] = target: human CYP1A2, CYP1A2 (gene 1544) (UniProt P05177); test: NVS_ADME_hCYP1A2: NovaScreen (NVS) CYP450-related Enzyme Activity (ADME) Assay for human CYP1A2 (AID 2283102; active means hit-call score of the fitted dose curve at least 0.9, where 1 is the maximum;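 on AC50: fluorescence from turnover of a fluorogenic substrate by recombinant insect-cell CYP1A2; potency for inhibition since loss of fluorescence marks reduced CYP1A2 activity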)
Sequence of human CYP1A2, CYP1A2 (gene 1544) (P05177 whole entry, looked up): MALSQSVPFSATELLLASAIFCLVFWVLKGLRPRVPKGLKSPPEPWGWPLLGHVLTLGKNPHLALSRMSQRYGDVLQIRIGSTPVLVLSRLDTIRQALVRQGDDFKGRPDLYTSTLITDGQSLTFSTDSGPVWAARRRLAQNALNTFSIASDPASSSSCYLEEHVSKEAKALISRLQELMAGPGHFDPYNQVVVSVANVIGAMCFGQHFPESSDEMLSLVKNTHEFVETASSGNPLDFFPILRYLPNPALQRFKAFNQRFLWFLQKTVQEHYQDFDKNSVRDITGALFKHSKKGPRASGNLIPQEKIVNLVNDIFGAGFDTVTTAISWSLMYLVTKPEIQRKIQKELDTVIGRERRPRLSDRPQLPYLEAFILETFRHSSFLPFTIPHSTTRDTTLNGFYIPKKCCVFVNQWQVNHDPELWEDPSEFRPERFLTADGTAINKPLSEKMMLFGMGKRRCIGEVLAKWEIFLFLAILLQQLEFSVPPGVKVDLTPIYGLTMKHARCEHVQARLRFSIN
How it was run: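 Compounds were tested at 10 uM in duplicate against recombinant CYP1A2 produced in insect cells. Enzyme activity was measured by fluorescence 0.5 h after dosing, with loss of signal versus acetonitrile control. Active compounds were re-tested in concentration series.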

[6] = target: human CYP19A1, CYP19A1 (gene 1588) (UniProt P11511); test: NVS_ADME_hCYP19A1: NovaScreen (NVS) CYP450-related Enzyme Activity (ADME) Assay for human CYP19A1 (AID 2283098; active means hit-call score of the fitted dose curve at least 0.9, where 1 is the maximum;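 on AC50: potency for inhibitors seen as loss of fluorescent enzyme signal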)
Sequence of human CYP19A1, CYP19A1 (gene 1588) (P11511 whole entry, looked up): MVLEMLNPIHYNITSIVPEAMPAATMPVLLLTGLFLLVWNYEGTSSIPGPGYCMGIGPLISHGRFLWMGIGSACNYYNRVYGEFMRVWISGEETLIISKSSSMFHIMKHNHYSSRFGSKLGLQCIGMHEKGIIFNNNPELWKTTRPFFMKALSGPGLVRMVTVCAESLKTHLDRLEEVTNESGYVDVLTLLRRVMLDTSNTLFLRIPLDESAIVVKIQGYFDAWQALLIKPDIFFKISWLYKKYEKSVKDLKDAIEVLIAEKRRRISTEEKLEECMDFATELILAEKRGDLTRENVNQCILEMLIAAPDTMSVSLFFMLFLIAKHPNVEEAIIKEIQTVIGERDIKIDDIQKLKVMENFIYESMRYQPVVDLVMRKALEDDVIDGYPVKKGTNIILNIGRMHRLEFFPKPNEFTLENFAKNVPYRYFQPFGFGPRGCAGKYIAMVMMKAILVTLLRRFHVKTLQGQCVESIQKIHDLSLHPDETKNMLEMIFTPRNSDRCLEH
How it was run: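 Cell-free enzyme assay with recombinant protein and a specific fluorogenic substrate, read by fluorescence intensity 0.5 h after dosing. Primary screen ran in duplicate at 10 uM; actives were retested in concentration series. Loss of signal versus acetonitrile baseline.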

[7] = target: human CYP1A1, CYP1A1 (gene 1543) (UniProt P04798); test: NVS_ADME_hCYP1A1: NovaScreen (NVS) CYP450-related Enzyme Activity (ADME) Assay for human CYP1A1 (AID 2283100; active means hit-call score of the fitted dose curve at least 0.9, where 1 is the maximum)
Sequence of human CYP1A1, CYP1A1 (gene 1543) (P04798 whole entry, looked up): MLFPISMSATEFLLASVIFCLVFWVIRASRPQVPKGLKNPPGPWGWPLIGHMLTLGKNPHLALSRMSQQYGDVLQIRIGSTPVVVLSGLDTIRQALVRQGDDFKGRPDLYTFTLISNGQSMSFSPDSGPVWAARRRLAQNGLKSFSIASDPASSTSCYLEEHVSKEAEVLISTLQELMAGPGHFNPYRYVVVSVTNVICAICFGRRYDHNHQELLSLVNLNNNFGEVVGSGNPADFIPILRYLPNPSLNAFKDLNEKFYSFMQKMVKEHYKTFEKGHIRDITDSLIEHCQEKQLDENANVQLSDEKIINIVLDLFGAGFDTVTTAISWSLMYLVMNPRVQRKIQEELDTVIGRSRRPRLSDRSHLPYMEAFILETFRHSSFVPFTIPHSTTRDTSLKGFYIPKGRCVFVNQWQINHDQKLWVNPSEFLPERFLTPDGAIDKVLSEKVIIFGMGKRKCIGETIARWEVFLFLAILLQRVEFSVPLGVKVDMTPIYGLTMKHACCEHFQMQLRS
How it was run: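 Compounds first went through duplicate single-concentration testing at 10 uM against purified CYP1A1. Those passing a threshold such as 30% inhibition entered singleton dose-response, highest concentration 20 uM. Signal was fluorescence measured after 1 hour.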

[8] = target: human CYP2A6, CYP2A6 (gene 1548) (UniProt P11509); test: NVS_ADME_hCYP2A6: NovaScreen (NVS) CYP450-related Enzyme Activity (ADME) Assay for human CYP2A6 (AID 2283099; active means hit-call score of the fitted dose curve at least 0.9, where 1 is the maximum)
Sequence of human CYP2A6, CYP2A6 (gene 1548) (P11509 whole entry, looked up): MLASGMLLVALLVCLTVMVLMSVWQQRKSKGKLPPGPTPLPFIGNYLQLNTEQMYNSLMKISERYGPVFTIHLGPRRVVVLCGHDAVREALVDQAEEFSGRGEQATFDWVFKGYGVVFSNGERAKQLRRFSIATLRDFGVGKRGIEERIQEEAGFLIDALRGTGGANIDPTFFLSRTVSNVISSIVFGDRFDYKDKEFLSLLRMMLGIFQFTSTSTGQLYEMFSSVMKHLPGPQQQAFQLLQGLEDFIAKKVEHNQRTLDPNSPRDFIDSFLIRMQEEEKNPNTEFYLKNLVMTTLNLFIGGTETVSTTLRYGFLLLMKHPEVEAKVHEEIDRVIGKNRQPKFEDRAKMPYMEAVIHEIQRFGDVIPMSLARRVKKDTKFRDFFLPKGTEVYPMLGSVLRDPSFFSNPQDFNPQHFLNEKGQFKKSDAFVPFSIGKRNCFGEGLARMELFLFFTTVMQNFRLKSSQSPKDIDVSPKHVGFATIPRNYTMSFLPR
How it was run: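 Recombinant human CYP2A6 from insect cells was incubated with chemical for 0.5 h and activity read by fluorescence. Single-concentration duplicates at 10 uM preceded concentration-response testing to 20 uM, with activity referenced to acetonitrile.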

[9] = target: human CYP2D6, CYP2D6 (gene 1565) (UniProt P10635); test: NVS_ADME_hCYP2D6: NovaScreen (NVS) CYP450-related Enzyme Activity (ADME) Assay for human CYP2D6 (AID 2283107; active means hit-call score of the fitted dose curve at least 0.9, where 1 is the maximum)
Sequence of human CYP2D6, CYP2D6 (gene 1565) (P10635 whole entry, looked up): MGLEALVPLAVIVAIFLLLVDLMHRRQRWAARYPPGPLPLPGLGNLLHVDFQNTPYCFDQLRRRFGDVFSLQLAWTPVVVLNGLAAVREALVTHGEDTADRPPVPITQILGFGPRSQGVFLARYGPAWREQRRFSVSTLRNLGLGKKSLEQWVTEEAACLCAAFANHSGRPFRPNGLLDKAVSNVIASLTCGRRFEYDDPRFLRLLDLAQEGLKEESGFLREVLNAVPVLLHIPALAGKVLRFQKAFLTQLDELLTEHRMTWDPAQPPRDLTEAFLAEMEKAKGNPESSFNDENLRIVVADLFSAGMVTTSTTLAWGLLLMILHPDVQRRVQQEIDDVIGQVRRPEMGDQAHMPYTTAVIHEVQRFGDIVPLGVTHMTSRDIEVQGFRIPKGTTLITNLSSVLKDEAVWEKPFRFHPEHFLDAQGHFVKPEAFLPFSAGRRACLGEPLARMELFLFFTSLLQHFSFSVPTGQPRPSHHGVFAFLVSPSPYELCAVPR
How it was run: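 Compounds were first tested in duplicate at 10 uM against recombinant enzyme produced in insect cells, with substrate turnover measured by fluorescence after 1 hour. Decreased signal, referenced to acetonitrile vehicle, was taken as reduced enzyme activity. Active chemicals went on to concentration-response testing.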

[10] = target: human CYP2B6, CYP2B6 (gene 1555) (UniProt P20813); test: NVS_ADME_hCYP2B6: NovaScreen (NVS) CYP450-related Enzyme Activity (ADME) Assay for human CYP2B6 (AID 2283101; active means hit-call score of the fitted dose curve at least 0.9, where 1 is the maximum)
Sequence of human CYP2B6, CYP2B6 (gene 1555) (P20813 whole entry, looked up): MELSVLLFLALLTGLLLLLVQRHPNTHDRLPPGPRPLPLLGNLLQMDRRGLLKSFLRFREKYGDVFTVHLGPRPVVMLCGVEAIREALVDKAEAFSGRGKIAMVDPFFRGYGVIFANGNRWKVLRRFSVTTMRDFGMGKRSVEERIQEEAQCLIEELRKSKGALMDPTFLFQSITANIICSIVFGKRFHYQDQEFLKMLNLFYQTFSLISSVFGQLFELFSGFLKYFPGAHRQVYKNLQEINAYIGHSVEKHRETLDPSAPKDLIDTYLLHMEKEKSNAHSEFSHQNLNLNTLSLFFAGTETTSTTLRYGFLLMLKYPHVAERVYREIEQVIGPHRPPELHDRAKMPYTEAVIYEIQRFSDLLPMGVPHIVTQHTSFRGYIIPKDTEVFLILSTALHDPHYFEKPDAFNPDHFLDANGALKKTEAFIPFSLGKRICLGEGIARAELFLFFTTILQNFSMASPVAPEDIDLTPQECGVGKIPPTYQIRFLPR
How it was run: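 Cell-free recombinant enzyme assay with a fluorogenic substrate; fluorescence intensity read 1 hour after dosing. Loss of signal relative to acetonitrile negative control indicates inhibition. Primary screen run in duplicate at 10 uM, actives then tested in concentration series.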

Measured: AC50

COC(=O)c1ccccc1S(=O)(=O)NC(=O)Nc1nc(OC(F)F)cc(OC(F)F)n1
active: [5] 5.43 µM
inactive: [1] | [2] | [3] | [4]

COC(=O)c1ccccc1C(=O)O
active: [6] 3.5 µM
inactive: [1] | [2] | [3] | [4] | [7]

CCCN(CCC)C(=O)SCC
inactive: [1] | [2] | [3] | [4] | [6]
active: [6] 0.652 µM

S=C([S-])NCCNC(=S)[S-].[Mn+2]
active: [1] 25.5 µM | [2] 30 µM | [3] 8.4 µM | [6] 1.11 µM | [5] 5.5 µM
inactive: [4] | [8]

O=C(c1ccccc1)C1CCCCC1
inactive: [1] | [2] | [3] | [4] | [6]

CCOC(=O)NCCOc1ccc(Oc2ccccc2)cc1
active: [1] 15.6 µM | [2] 30 µM | [3] 16.2 µM | [4] 20 µM | [9] 1.98 µM

CSC(=O)c1cccc2nnsc12
inactive: [1] | [2] | [3] | [4]
active: [8] 1.22 µM | [5] 0.653 µM | [9] 3.55 µM

O=C(c1ccc(O)cc1O)c1ccc(O)cc1O
inactive: [1] | [2] | [4]
active: [3] 20 µM | [6] 5.78 µM and 5.75 µM and 7.34 µM | [10] 6.26 µM | [5] 4.04 µM

CCCCOCCOCCOCc1cc2c(cc1CCC)OCO2
inactive: [2] | [3] | [4] | [6]
active: [1] 15.9 µM | [7] 5.97 µM | [10] 10 µM | [5] 1.53 µM | [9] 3.87 µM

CN(C)C(=O)Nc1ccc(Cl)c(Cl)c1
active: [5] 1.63 µM
inactive: [1] | [2] | [3] | [4]

N#CSCSc1nc2ccccc2s1
active: [1] 909 nM and 2.23 µM | [2] 5.44 µM and 10.9 µM | [3] 783 nM and 1.76 µM | [4] 18.2 µM and 10.5 µM | [8] 3.06 µM | [10] 1.87 µM | [5] 3.44 µM | [9] 1.99 µM and 1.9 µM

COC(=O)CSc1cc(N=c2sc(=O)n3n2CCCC3)c(F)cc1Cl
not listed: [8] | [9] | [10]
inactive: all other assays above

CCCCC(CC)CN1C(=O)C2C3C=CC(C3)C2C1=O (stereo unspecified)
inactive: [2] | [6]
active: [1] 15.3 µM | [3] 32.7 µM | [4] 20 µM | [5] 5.57 µM

CCCCCCC(C)OC(=O)COc1nc(F)c(Cl)c(N)c1Cl (stereo unspecified)
active: [1] 12.3 µM | [2] 29.1 µM | [3] 9.53 µM | [4] 34.9 µM
inactive: [5]

Oc1ccc(C(c2ccc(O)cc2)C(Cl)(Cl)Cl)cc1
active: [1] 20 µM | [2] 14.2 µM | [3] 24.1 µM | [4] 32.3 µM | [7] 10 µM
inactive: [6]

c1ccc2[nH]c(-c3cscn3)nc2c1
active: [7] 4.65 µM | [5] 2.47 µM
inactive: [1] | [2] | [3] | [4]

C#CCOC(=O)[C@@H](C)Oc1ccc(Oc2ncc(Cl)cc2F)cc1
active: [7] 2.24 µM | [10] 0.777 µM | [5] 1.64 µM
inactive: [1] | [2] | [3] | [4]

CC(C)CCCCCCc1ccc(O)cc1
active: [1] 6.38 µM | [2] 6.55 µM | [3] 5.59 µM | [4] 13.1 µM | [7] 10.7 µM

CCCCCOC(=O)COc1cc(N2C(=O)C3=C(CCCC3)C2=O)c(F)cc1Cl
active: [3] 14.3 µM | [5] 1.29 µM
inactive: [1] | [2] | [4]

CCOC(=O)[C@H](C)Oc1ccc(Oc2nc3ccc(Cl)cc3o2)cc1
inactive: [1] | [2] | [3] | [4] | [5]

CCOC(=O)C(C)Oc1ccc(Oc2nc3ccc(Cl)cc3o2)cc1 (stereo unspecified)
active: [3] 32 µM
inactive: [1] | [2] | [4] | [5]

CCCN(CCC)c1c([N+](=O)[O-])cc(C(F)(F)F)c(N)c1[N+](=O)[O-]
active: [1] 15 µM | [2] 20 µM | [3] 21 µM | [4] 14.7 µM | [5] 6.02 µM

C=CCOC(Cn1ccnc1)c1ccc(Cl)cc1Cl (stereo unspecified)
inactive: [4]
active: [1] 13.9 µM | [2] 37.1 µM | [3] 31.9 µM | [6] 0.628 µM | [8] 2.52 µM | [7] 1.55 µM | [10] 0.188 µM | [9] 3.95 µM

COc1nc(C)nc(NC(=O)NS(=O)(=O)c2ccccc2OCCCl)n1
active: [9] 1.07 µM
inactive: [1] | [2] | [3] | [4]

CC(=O)[C@H]1CC[C@H]2[C@@H]3CCC4=CC(=O)CC[C@]4(C)[C@H]3CC[C@]12C
active: [1] 9.94 µM | [3] 28.8 µM | [4] 4.21 µM
inactive: [2] | [6]

C[C@]12C[C@H](O)[C@H]3[C@@H](CCC4=CC(=O)CC[C@@]43C)[C@@H]1CC[C@@H]2C(=O)CO
inactive: [1] | [2] | [3] | [4] | [6]
